Compound activity from PubChem.
Shown is part of a subset that was picked to be rich in hits.
FBPA Giardia inh: blocks Giardia fructose-bisphosphate aldolase activity | A8B2U2 | purified Giardia FBPA | Potency, µM (top dose mostly 59.6 µM), hits mostly inhibitors | hit rate 0.71% among 290,000 | AID 2451; note: nearly all actives have a fitted effect of over 55% in size
Target sequence (A8B2U2 whole entry, looked up): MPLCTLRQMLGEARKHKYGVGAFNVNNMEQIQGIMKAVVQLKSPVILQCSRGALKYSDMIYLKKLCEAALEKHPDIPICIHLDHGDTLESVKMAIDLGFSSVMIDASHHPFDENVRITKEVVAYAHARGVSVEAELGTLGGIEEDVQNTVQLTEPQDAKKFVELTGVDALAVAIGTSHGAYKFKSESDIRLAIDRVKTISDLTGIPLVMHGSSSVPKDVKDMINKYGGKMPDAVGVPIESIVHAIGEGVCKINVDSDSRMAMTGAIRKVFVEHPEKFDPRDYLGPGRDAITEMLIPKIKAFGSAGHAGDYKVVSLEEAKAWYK
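Giardia FBPA (40 nM reagent) was preincubated 10 min at RT with compound (up to 57.5 uM final), then substrate plus GAPDH/TPI/NAD/arsenate coupling system with diaphorase/resazurin was added; resorufin fluorescence (525/598 nm) was read after 20 min.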
Tb PYK inh: blocks Trypanosoma brucei pyruvate kinase. Potency, µM (top dose mostly 76.8 µM), most hits filed as inhibitors. hit rate 0.12% among 410,000. AID 624173. TbPYK enzyme, Kinase-Glo Plus ATP luminescence, 45 min; note: nearly all actives have a fitted effect of over 50% in size
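Quantitative HTS: titrated library compounds versus trypanosomal pyruvate kinase in TEA buffer (pH 7.2) containing KCl, MgCl2, BSA and Tween-20. Reactions were initiated with ADP, 130 uM final. Kinase-Glo Plus luminescence was read after 45 min at RT.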
RE007 growth inh: less growth of the S. pombe RE007 Vpr strain; S. pombe RE007 Vpr strain, BacTiter-Glo ATP luminescence, 24 h; Potency, µM (doses to about 92.2 µM), usual class: inhibitors; hit rate 0.21% among 360,000; AID 651644; active = well fitted falling curve with a large enough effect; note: nearly all actives have a fitted effect of over 50% in size
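Fission yeast strain RE007, carrying one chromosomally integrated HIV-1 vpr copy, was seeded at OD 0.01 in PMG+AL medium with 23 nL pinned compound. After 24 h at 30 °C and 99% humidity, viability was read by BacTiter-Glo luminescence.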
Shiga inhibitor: Shiga toxin inhibition; Vero cells, Shiga toxin protein synthesis inhibition reporter; inhibition, % at 38.7 µM; hit rate 9.2% among 290,000; AID 2315; in the data active = inhibition mostly above about 28%, no sharp cut-off; inactive = mostly below about 43%
LmPK inh: inhibitors of Leishmania mexicana pyruvate kinase; Q27686; purified LmPK, Kinase-Glo ATP luminescence, 1 h; Potency, µM (top dose mostly 57.5 µM), most hits filed as inhibitors; hit rate 0.37% among 290,000; AID 1721
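Kinase-Glo luminescence read after 1 h RT reaction of 0.1 nM LmPK with 0.5 mM PEP and 0.1 mM ADP. Activity scaled between uninhibited and enzyme-free controls.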
CHX counter: counter-screen for Shiga toxin inhibitors: cycloheximide protein synthesis inhibition; hit rate 12% among 300,000; cell reporter, cycloheximide protein synthesis inhibition counterscreen; max response, %; in the data active = max response mostly above about 13%, no sharp cut-off; inactive = mostly below about 14%; note: read at 38.3 µM for the half of the compounds with a filed dose
A number is an active result; . = inactive; ? = inconclusive; / = no result shown; [ ] = dose if it differs, or a comment. Unless noted, calls come from the whole dose curve; as a rule, active = well fitted curve in the direction sought with a large enough effect; inconclusive = small, poorly fitted or top-dose-only effect, or another doubt; inactive = no such curve, though single readings can be large; an effect the other way counts as inactive or inconclusive.

SMILES | FBPA Giardia inh | Tb PYK inh | RE007 growth inh | Shiga inhibitor | LmPK inh | CHX counter
COc1ccc2c(c1)c(=O)c(S(=O)(=O)c1ccc(C)cc1)cn2Cc1ccccc1C | / | . | / | / | / | /
COc1cccc(C(=O)Nc2nc3c(s2)CN(C)CC3)c1 | / | . | . | 175.8 | . | .
CCCCc1cc(=O)oc2cc(OCC(=O)NCc3ccccn3)ccc12 | . | . | . | . | . | .
O=C1CCCN1CCC1CCN(C2CC(=O)N(c3ccc(Cl)cc3)C2=O)CC1 (configuration not stated) | . | . | 5µM | . | . | .
Cc1ccc(OC(=O)COc2ccccc2C)c(-n2nc3ccccc3n2)c1 | . | . | . | 69.4 | ? | 42.7
COc1cc(OC)c(NS(=O)(=O)c2c(C(=O)N3CCC(C)CC3)c(C)n(C)c2C)cc1Cl | / | . | / | / | / | /
COc1ccc(OC)c(/C=C/c2ccnc3ccccc23)c1 | / | . | . | / | / | /
COc1ccc(S(=O)(=O)Cc2ccc(C(=O)NC3CCCCCC3)o2)cc1 | / | . | . | . | . | .
O=C(Nc1ccc(F)cc1F)c1ccc2c(c1)OCCO2 | . | . | . | 83 | ? | 29
COC(=O)c1sc(NC(=O)COc2ccc(OC)cc2)nc1C | / | . | . | / | / | /
CC(C)(O)C#Cc1ccc(C(=O)Nc2ccc3c(c2)OCO3)s1 | . | . | . | 106.7 | . | 58.2
CC(=O)c1ccc(C(=O)N2CCCC(CNC(=O)c3ccccc3Cl)C2)cc1 (configuration not stated) | . | . | . | . | . | 15.5
COC(=O)c1ccc(N2C(=O)CC(SCCN)C2=O)cc1 (configuration not stated) | . | . | . | 54 | . | 42
Cc1cc(N/N=C/c2ccccc2F)nc(NCc2ccccc2)n1 | . | . | . | . | . | .
COCc1cc(=O)n2[nH]c(-c3cccc(Br)c3)cc2n1 | . | . | . | . | . | 27
CN1CCN(C(=O)/C=C/c2cccc(Cl)c2)CC1 | . | . | . | . | . | 16.7
OCC1=CC[N+]2(Cc3ccccc3)CCC(O)[C@@H]12 (some centres not stated) | . | / | / | / | / | /
CC(=O)Nc1ccc2nc(-c3cccnc3)[nH]c2c1 | . | . | . | . | . | .
COC(=O)c1ccc(C(=O)NC(=S)Nc2nc3c(s2)CCCC3)cc1 | ? | . | / | . | . | 20
O=c1[nH]c(CSc2nnc(COc3ccccc3)n2-c2ccccc2)nc2ccccc12 | . | . | . | . | . | .
COc1ccc(N2C(=O)CC(N3CCCCC3)C2=O)cc1 (configuration not stated) | . | . | 18µM | . | . | .
CCOc1ccc(NC(=O)CC2C(=O)N(c3ccccc3)C(=O)N2C2CCCCC2)cc1 (configuration not stated) | / | . | / | / | / | /
COc1cccc(C(=O)Nc2ccc3c(c2)C(=O)c2ccccc2C3=O)c1 | . | . | . | 37.6 | . | 31.1
CSCCNC(=O)C1(C)CCN1C(=O)CCc1ccccc1 (configuration not stated) | / | . | . | / | / | /
O=C(CSCc1ccc(F)cc1)Nc1ccccc1 | . | . | . | 53 | . | 30
SMILES | FBPA Giardia inh | Tb PYK inh | RE007 growth inh | Shiga inhibitor | LmPK inh | CHX counter
COc1cccc(CNC(=O)Cc2ccc(NC(=O)C3=C(C)OCCS3)cc2)c1 | / | . | . | 41 | . | 29
C/C(=N\Nc1ccccn1)c1ccc(C(C)C)cc1 | . | . | . | 104 | . | 47
COc1ccc2nc(NC(=O)CSc3n[nH]c(N)n3)sc2c1 | / | . | . | / | / | /
N#Cc1ccc(C(=O)Nc2ccc([N+](=O)[O-])cc2)c(F)c1 | . | . | . | 52 | . | .
COCC1CCCN(C(=O)c2ccc3nc(Cc4cccc(Cl)c4)oc3c2)C1 (configuration not stated) | / | . | . | 89 | . | 42
CC12CCC(C(=O)Nc3nc4ccc(Br)cc4s3)(OC1=O)C2(C)C (configuration not stated) | . | . | . | 93.8 | . | 32.5
O=C(Cn1c(=O)oc2cc(S(=O)(=O)N3CCCCCC3)ccc21)Nc1cccc(C(F)(F)F)c1 | / | .[15.4 µM] | / | / | / | /
O=C(Nc1ccc2ccccc2c1)N1CCN(c2ncccc2C(F)(F)F)CC1 | ? | . | . | . | . | .
COc1ccc(CCNC(=O)C2CCCN(c3nn4c(=O)cc(C)nc4s3)C2)cc1OC (configuration not stated) | . | . | . | . | . | .
C=C1CCN(C(Cc2ccccc2)C(=O)NCc2ccc(Cl)c(Cl)c2)S(=O)(=O)c2ccccc21 (configuration not stated) | . | / | / | . | / | .
CCN(CC)c1ccc2cc(-c3nnc(-c4ccccc4)o3)c(=O)oc2c1 | . | . | . | 70 | . | 35
O=C(CSCc1cccc(CSCC(=O)Nc2ccccc2)n1)Nc1ccccc1 | . | . | . | . | . | .
COC(=O)[C@@H](c1ccccc1)N(C)S(=O)(=O)c1cccc(S(=O)(=O)N(C)[C@@H](C(=O)OC)c2ccccc2)c1 | . | . | . | . | . | .
